Screening results as filed in PubChem.
Hits are enriched below; roughly 6% of the tested compounds scored in any of these assays.
D1 ag = activates the human D1 dopamine receptor; P21728; HEK293 T-REx D1 cells, calcium flux, agonist mode; activation, % at 2 µM; 360,000 compounds, 1% hits; AID 504660; in the data active = activation above about 30%; also: 0% is about no effect
Target sequence (P21728 whole entry, looked up): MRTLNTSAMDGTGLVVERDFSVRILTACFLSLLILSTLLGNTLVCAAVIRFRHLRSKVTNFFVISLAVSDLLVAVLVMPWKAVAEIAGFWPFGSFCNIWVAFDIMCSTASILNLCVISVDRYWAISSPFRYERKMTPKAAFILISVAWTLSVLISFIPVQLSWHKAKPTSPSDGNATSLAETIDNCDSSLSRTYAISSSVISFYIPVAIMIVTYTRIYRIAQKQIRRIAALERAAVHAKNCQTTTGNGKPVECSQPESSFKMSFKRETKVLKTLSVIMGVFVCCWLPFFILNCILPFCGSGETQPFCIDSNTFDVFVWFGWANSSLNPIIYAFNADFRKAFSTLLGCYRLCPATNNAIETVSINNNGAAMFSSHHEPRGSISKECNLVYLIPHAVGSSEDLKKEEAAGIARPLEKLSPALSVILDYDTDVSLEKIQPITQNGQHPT
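Tetracycline-induced HEK293 TREx D1 cells, force-coupled to calcium signalling, were dye-loaded with a no-wash calcium kit. Compound was pin-added after a 10 s baseline. Fluorescence was read kinetically at 1 cycle/s for 180 s, with calcium rises flagged as agonism.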
D1 antag = antagonists of human D1 dopamine receptor; 360,000 compounds, 3.2% hits; HEK293 TREx D1 cells, calcium flux, dopamine EC80; active compounds read low; P21728; activity change, negative = inhibition, % at 10 µM; in the data active = activity change below about -30%; also: % is scaled to controls: 0 for no effect and ±100 for the full control effect
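Kinetic fluorescence of a calcium dye serves as the read-out. D1-expressing Hek293 Trex cells, induced overnight at 30 C, are exposed to compound for 180 s before an EC80 dopamine addition, then read 180 s further.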
D1 potentiator = potentiators of human D1 dopamine receptor. P21728. HEK293 TREx D1 cells, calcium flux, dopamine EC20 potentiation. potentiation, % at 10 µM. 360,000 compounds, 0.036% hits. AID 504651; in the data active = potentiation above about 30%; also: 0% is about no effect
D3 ag = activates the human D3 dopamine receptor. P35462. D3R DiscoveRx beta-arrestin cells, luminescence, 90 min. max activation, %. 410,000 compounds, 0.58% hits. AID 652048; in the data active = max activation above about 30%; also: 0% is about no effect
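Agonist mode: compounds and dopamine controls were applied to plated cells for 90 min at 37 degrees C after an overnight attachment at 1500 cells/well. Luminescent read-out followed 30 - 60 minutes at room temperature with DiscoveRx detection reagent.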
DRD3 antagonist = D3 dopamine receptor (human) antagonism; AID 652054; D3R cells, DiscoveRx beta-arrestin luminescence, antagonist mode; active compounds read low; max response, negative = inhibition, %; 360,000 compounds, 2.5% hits; in the data active = max response below about -50%; inconclusive = no clear call, values can overlap the other calls; also: % is scaled to controls: 0 for no effect and ±100 for the full control effect
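Cells plated overnight at 1500 cells/well, then exposed to library compounds with dopamine controls for 90 minutes at 37 degrees C. DiscoveRx reagent added for 30–60 minutes at room temperature; luminescence read, quantitative HTS format.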
Numbers without * were called inactive; ? = inconclusive; nt = no result given.

SMILES | D1 ag | D1 antag | D1 potentiator | D3 ag | DRD3 antagonist
CCOC(=O)c1c(C)oc2nc(C)nc(NCc3ccccc3OC)c12 | 2 | -37* | -5 | 12 | nt
CC(=O)CSc1ccc(-c2nc3cc(C)c(C)cc3[nH]2)cn1 | 2 | 11 | -3 | -2 | 4
O=C(c1cccc(OC2CCN(Cc3ccc(F)cc3Cl)CC2)c1)N1CCCC1 | 6 | -33* | -7 | -27 | 0
CCC(C)[C@H](N)c1nnc(SCc2ccc(Cl)c(Cl)c2)o1 (some centres undefined) | 54* | 1 | -3 | -20 | nt
COc1cccc(NC(=S)N2CCc3cc(OC)c(OC)cc3C2)c1 | 3 | -9 | -2 | 2 | -23
CCc1ccccc1NC(=O)Cn1c(=O)n(Cc2ccco2)c(=O)c2ccccc21 | 0 | 0 | 0 | -5 | nt
CN(CC(=O)Nc1cccc(Cl)c1)S(=O)(=O)c1ccc2[nH]c3c(c2c1)CCCC3 | -1 | -35* | -3 | 4 | nt
O=C(CN1C(=O)NC2(CCCCCC2)C1=O)Nc1ccccc1[N+](=O)[O-] | nt | nt | nt | -7 | -15
O=C(Cn1c(-c2cncs2)nc2ccccc21)NCc1ccccc1 | 2 | 2 | -1 | -35 | -84*
CC(=O)C1=C(O)C(=O)N(c2cccc(C(=O)O)c2)C1c1ccccc1F (centres undefined) | 3 | -87* | 4 | -16 | -14
O=C(COC(=O)Cc1ccccc1F)NC(=O)NC1CCCC1 | nt | nt | nt | 9 | 3
N#Cc1cc2c(nc1SCC(=O)Nc1sc3c(c1C#N)CCC3)CCC2 | 1 | -42* | -1 | 0 | 16
CN1CCN(S(=O)(=O)c2ccc(N(C)Cc3ccc(OC(F)F)cc3)c([N+](=O)[O-])c2)CC1 | 11 | -39* | -6 | -14 | -6
CCOC(=O)CN1C(=O)/C(=C/c2c(F)cccc2Cl)Oc2ccccc21 | 11 | -13 | -7 | 7 | 2
Cc1ccsc1CCN1C(=O)N(c2ccccc2)C(=O)C1CC(=O)Nc1ccc(Cl)cc1 (centres undefined) | 9 | -36* | -5 | -2 | nt
O=C(CCC1CCCN(Cc2cccc3c2OCO3)C1)NCc1ccc(F)c(F)c1 (centres undefined) | 3 | -1 | -4 | -12 | -13
CN1CCCCC1CCN1c2ccccc2Sc2ccc(S(C)=O)cc21 (centres undefined) | 7 | -84* | -4 | -85 | -75*
COCC(=O)NC1CC2CCCC(C1)N2Cc1ccccc1 (centres undefined) | -1 | -12 | -2 | 2 | -77*
CC(C)C(=O)NC(=S)Nc1ccc(S(=O)(=O)NC2CCCCC2)cc1 | 11 | -32* | -5 | -10 | -17
CCOC(=O)C1CCCN(CCC(C)c2ccccc2)C1 (centres undefined) | 0 | -2 | 0 | -28 | -61*
Cc1ccc(NCC(=O)N/N=C\c2ccc[nH]2)cc1 | 2 | 9 | -1 | 8 | 28
COc1ccccc1S(=O)(=O)Cc1ccc(C(=O)N2CCN(c3ccccc3)CC2)o1 | 4 | -8 | -4 | 3 | 0
CC(C)Oc1cccc(C2CC(=O)Nc3cc4c(cc32)OCO4)c1 (centres undefined) | 68* | -32* | -1 | -1 | nt
Cc1ccc(C(=S)N2CCN(Cc3ccccc3)CC2)s1 | 9 | 19 | 4 | -10 | -69*
COC(=O)c1ccc(NC(=O)c2ccc(NC(=O)c3ccco3)cc2)cc1 | 3 | 7 | 0 | -1 | 17
SMILES | D1 ag | D1 antag | D1 potentiator | D3 ag | DRD3 antagonist
CCCCNc1nc2sc3c(c2c(=O)n1-c1cccc(Cl)c1)CCN(C)C3 | 3 | -39* | -5 | -9 | -9
Cc1ccc(S(=O)(=O)NC(=O)NC2CCCCCCC2)cc1 | nt | nt | nt | 4 | nt
Cc1cc(C)c2nc(N(CCCN(C)C)C(=O)C3=COCCO3)sc2c1 | 21 | -20 | -6 | -8 | -2
CCOC(=O)C1(CCOc2ccccc2)CCN(Cc2ccc3c(c2)OCCO3)CC1 | 3 | -43* | -2 | 0 | -56*
CCC(=O)c1ccc(OCC(O)CNCCc2ccc(Cl)cc2)cc1 (centres undefined) | 62* | -15 | -6 | -5 | -20
Cc1cccc(C)c1NC(=O)C(c1cc2ccccc2o1)N1CCC(c2ccccc2)CC1 (centres undefined) | nt | nt | nt | -10 | -19
COc1ccc(C2CC(c3ccccc3O)=NN2c2ccccc2)cc1 (centres undefined) | nt | nt | nt | 10 | 9
CCOC(=O)C1(Cc2ccccc2C)CCCN(C(=O)COC)C1 (centres undefined) | 2 | 2 | 0 | 0 | -13
Cc1ccccc1-n1c(=O)c2c3c(sc2n2cnnc12)CCCC3 | 1 | -10 | -3 | -10 | nt
Cc1ccc(C)c(OCCOCCN2CC(C)OC(C)C2)c1C (centres undefined) | 2 | -10 | -8 | -5 | -75*
COc1ccc(-c2cc(C(=O)NC(Cc3cc4ccccc4[nH]3)C(=O)O)c(C)o2)cc1OC (centres undefined) | 4 | 9 | 6 | 36* | 4
Cc1c(C(=O)NCCSCc2c(Cl)cccc2Cl)cccc1[N+](=O)[O-] | 44* | -32* | -6 | 1 | 36
Cc1cc(C)n(-c2nc(NC(C)C)nc(NC(C)C)n2)n1 | 2 | 23 | 1 | -2 | -51*
CC(C)c1ccc(CNc2nc(-c3ccco3)nn2S(=O)(=O)c2ccc(F)cc2)cc1 | 9 | -4 | -1 | -12 | nt
O=C(CSc1oc(-c2ccccc2)nc1S(=O)(=O)c1ccc(Cl)cc1)c1ccccc1 | 2 | -12 | 3 | -15 | nt
Cc1cc(C)c(S(=O)(=O)Nc2nccs2)c(C)c1 | 6 | 20 | -3 | 3 | -3
COC1=CC(=O)c2nc(Cl)ccc2C1=O | nt | nt | nt | -12 | -75*
CC(C)[C@H](NC(=O)c1ccc(Cl)c([N+](=O)[O-])c1)C(=O)NCc1ccc(Cl)cc1Cl | 5 | -39* | -4 | -6 | ?
O=C(CC1C(=O)N(c2ccccc2)C(=O)N1CCc1cccs1)Nc1ccc(Cl)cc1 (centres undefined) | 2 | -11 | 0 | -8 | nt
Cc1ccc(-c2csc(N(CCCN(C)C)C(=O)c3ccco3)n2)cc1 | 1 | -1 | 0 | -17 | ?
OC(c1ccccc1)(c1ccccc1)C1CCN(CCCOc2cccc(OC(F)(F)F)c2)CC1 | nt | nt | nt | -14 | -81*
O=C(N/N=C/C1C(c2ccccc2)C1(Cl)Cl)c1cccc(Br)c1 (centres undefined) | 1 | 26 | 0 | -3 | -53*
COc1cc2c(cc1OC)CN(C(=O)C(C)(C)C)CC2 | 0 | 15 | 1 | -1 | 14
C=Cc1cc2c(s1)c1cnn(Cc3ccccc3F)c(=O)c1n2C | 2 | 13 | 5 | nt | nt
c1ccc(CN(Cc2ccccc2)c2c3c(nc4ncnn24)CCC3)cc1 | 3 | -5 | -1 | 2 | 0
